Experimental data as given in PubChem BioAssay AID1159580 (chemical genetic matrix, 2015).
About 2,000 (36%) of roughly 5,500 compounds were called active. Roughly 18% stayed inconclusive and do not appear here. No stated cut-off is given here; in the data, active means normalized growth mostly below about 0.91 (no sharp cut-off); inconclusive means no clear call, values can overlap the other calls; inactive means mostly above about 0.92. Some of the results follow.

Experiment: chemical genetic growth profiling, strain panel (AID 1159580);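 further: tested at 20 µM; growth read once vehicle control cultures reached saturation at 30 °C; 1 = growth at the plate median or of vehicle wells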
Settings: S. cerevisiae deletion strains, growth OD

Measured: normalized growth

Cc1cc(C2=CSC3=NCCN23)ccc1Cl
inactive: locus YAL013W, strain DEP1, stronger effect = lower value 0.99 | locus YBR229C, strain ROT2, stronger effect = lower value 1.01 | locus YDL101C, strain DUN1, stronger effect = lower value 0.974 | locus YDL134C, strain PPH21, stronger effect = lower value 0.989 | locus YDR150W, strain NUM1, stronger effect = lower value 0.974 | locus YEL061C, strain CIN8, stronger effect = lower value 1 | locus YGR078C, strain PAC10, stronger effect = lower value 0.989 | locus YHR030C, strain SLT2, stronger effect = lower value 0.872 | locus YHR087W, strain rtc3, stronger effect = lower value 1.01 | locus YJL187C, strain SWE1, stronger effect = lower value 1 | locus YJR043C, strain POL32, stronger effect = lower value 0.999 | locus YJR075W, strain HOC1, stronger effect = lower value 0.982 | locus YLR039C, strain RIC1, stronger effect = lower value 1.02 | locus YLR058C, strain SHM2 (second series), stronger effect = lower value 0.996 | locus YLR085C, strain ARP6, stronger effect = lower value 0.933 | locus YLR262C, strain YPT6, stronger effect = lower value 1.03 | locus YML094W, strain GIM5, stronger effect = lower value 0.99 | locus YMR219W, strain ESC1, stronger effect = lower value 0.987 | locus YMR263W, strain SAP30, stronger effect = lower value 0.998 | locus YNL153C, strain GIM3, stronger effect = lower value 0.992 | locus YNL298W, strain CLA4 (second series), stronger effect = lower value 0.946 | locus YNL322C, strain KRE1, stronger effect = lower value 0.989 | locus YNR030W, strain Alg12, stronger effect = lower value 0.994 | locus YOL006C, strain TOP1, stronger effect = lower value 0.752 | locus YPL055C, strain LGE1, stronger effect = lower value 1.02 | locus YPL241C, strain CIN2, stronger effect = lower value 0.975 | locus YPR135W, strain CTF4, stronger effect = lower value 0.709
